HDAC3 inh: inhibitors of human histone deacetylase 3. O15379. recombinant HDAC3, fluorogenic peptide/trypsin coupled, fluorescence. inhibition, % at 8.3 µM. 0.15% of 320,000 active; in the data active = inhibition above about 26%, passing the limit was not always enough; inconclusive = no clear call, values can overlap the other calls
Efflux pump inh: inhibitors of Candida antifungal efflux pumps expressed in yeast | S. cerevisiae Candida pump triplex, Nile Red efflux | inhibition, % at 10 µM | 0.44% of 330,000 active | AID 485275;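 active = plate passing quality check with inhibition over a set limit, or well fluorescence over plate mean plus 4 SD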;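 note: Nile Red retained in pooled yeast measured as flow cytometry median fluorescence; higher means more Nile Red kept so more efflux inhibition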
Rtt109 HAT inh: C. albicans Rtt109 histone acetyltransferase inhibition. Q5AAJ8. purified Rtt109/Vps75, ThioGlo CoA-SH fluorescence, 4 h. inhibition, % at 34.9 µM. 0.16% of 330,000 active. AID 540336;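 active = inhibition of at least 50% in every replicate; inconclusive = best replicate reaches 50% inhibition but some replicates fall short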
ALR H2O2 inh: inhibitors of human sulfhydryl oxidase ALR | P55789 | purified ALR, DTT oxidation, H2O2 HRP-luminol luminescence | inhibition, % (no concentration beside the values) | 3.8% of 290,000 active;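 active = mean replicate inhibition above about 79%, with every replicate also reaching it, limit read from the data; inconclusive = only one of the two criteria met; inactive = mean below limit and not every replicate reaching it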
Rce1 inhib: yeast Ras-converting enzyme inhibition. yeast membranes, quenched prenylated peptide cleavage fluorescence. Q03530. calls only. 0.27% of 290,000 active. AID 2563;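 active = fall in fluorescence gain of 50% or more versus controls, with final raw signal at or below 3038400; inconclusive = same 50% fall but final raw signal above 3038400; inactive = fall in fluorescence gain under 50%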
GRK2 aptamer HTS: human GRK2 inhibition via aptamer displacement. inhibition of aptamer binding, % at 10 µM. 0.59% of 330,000 active. bead flow cytometry, FAM-aptamer displacement from GRK2. P25098;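 active = inhibition of aptamer binding above 40%, roughly 3 SD of noise, on plates passing a quality check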;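 note: median bead fluorescence of bound FAM aptamer so fluorescent compounds give negative values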
Target sequence (P25098 whole entry, looked up): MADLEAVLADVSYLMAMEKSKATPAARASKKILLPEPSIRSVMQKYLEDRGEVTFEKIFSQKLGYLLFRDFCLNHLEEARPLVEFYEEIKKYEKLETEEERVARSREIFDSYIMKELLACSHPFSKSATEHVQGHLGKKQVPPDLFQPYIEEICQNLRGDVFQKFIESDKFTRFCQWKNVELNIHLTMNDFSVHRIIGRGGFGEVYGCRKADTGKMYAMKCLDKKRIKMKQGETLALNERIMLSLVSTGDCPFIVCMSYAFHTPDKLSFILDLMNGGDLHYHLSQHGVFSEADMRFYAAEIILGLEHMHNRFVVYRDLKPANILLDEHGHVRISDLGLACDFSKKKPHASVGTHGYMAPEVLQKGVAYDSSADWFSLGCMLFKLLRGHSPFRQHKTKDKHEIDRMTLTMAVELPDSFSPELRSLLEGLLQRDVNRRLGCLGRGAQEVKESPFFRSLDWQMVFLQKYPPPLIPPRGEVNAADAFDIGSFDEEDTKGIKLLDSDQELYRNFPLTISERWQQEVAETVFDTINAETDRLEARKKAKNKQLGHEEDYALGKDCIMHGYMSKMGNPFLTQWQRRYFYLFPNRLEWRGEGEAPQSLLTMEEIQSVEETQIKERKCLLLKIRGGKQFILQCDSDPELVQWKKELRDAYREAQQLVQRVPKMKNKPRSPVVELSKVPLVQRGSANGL
GRK2 inh confirm: human GRK2 inhibition confirmation, cherry pick 1 | 4% of 2,000 active | aptamer displacement, % at 10 µM | bead-bound GRK2, FAM-aptamer displacement, flow cytometry | shares compounds with GRK2 aptamer HTS;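 active = aptamer displacement above 40%, near three times the noise of non-fluorescent compounds, on plates passing quality checks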;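 note: negative values mostly reflect intrinsic compound fluorescence rather than true enhancement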
FAM quench CP1: aptamer fluorescence quenching in GRK2 counter-screen | 2,000 tested, under 10 active | shares compounds with GRK2 aptamer HTS | Carboxyfluorescein RNA aptamer on beads, flow cytometry quenching; hits give low values | fluorescence response (% of DMSO), % at 10 µM;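 active = compounds that quench the bead-bound fluorescent RNA probe, cutting fluorescence to under half of the solvent control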;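 note: counterscreen run without GRK2 so only probe quenching by compound is measured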
GRK2 confirm 2: human GRK2 inhibition confirmation, cherry pick 2 | shares compounds with GRK2 aptamer HTS | bead-bound GRK2, FAM-aptamer displacement, flow cytometry | inhibition of aptamer binding, % at 10 µM | 360 tested, under 10 active | AID 504782;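 active = inhibition of aptamer binding above 40%, about triple the noise seen with nonglowing compounds, on plates passing quality control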;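 note: negative values mostly come from compounds that fluoresce themselves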
Aptamer quench3: aptamer fluorescence quenching in GRK2 counter-screen dose response; shares compounds with GRK2 aptamer HTS; Streptavidin beads, FAM-RNA aptamer fluorescence quenching, flow cytometry; change in fluorescence (kMESF span), kMESF (test concentration not listed); 25 tested, under 10 active; AID 504819;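 active = compounds quenching the bead-bound labeled aptamer, with fluorescence dropping by more than 37 kMESF over the dose range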
FAM quench SP: aptamer fluorescence quenching in GRK2 counter-screen | shares compounds with GRK2 aptamer HTS | carboxyfluorescein RNA aptamer beads, flow cytometry quenching; hits give low values | fluorescence response vs DMSO, % at 10 µM | 360 tested, under 10 active | AID 588494;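 active = response vs DMSO under 50%, meaning signal dropped by over half, treated as fluorescence quencher; inconclusive = no clear call, values can overlap the other calls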;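 note: labelled aptamer on streptavidin beads without GRK2 as a quench counter-screen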
FAM quench PS1: counter-screen for GRK2 aptamer binding inhibitors: aptamer fluorescence quenching; shares compounds with GRK2 aptamer HTS; Bead-bound FAM RNA aptamer fluorescence quenching, flow cytometry; hits give low values; fluorescence ratio to DMSO, % at 11.1 µM; 35 tested, under 10 active;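 active = compounds that dim the fluorescent label, raw bead signal shifting by over 33 units between lowest and highest dose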
Large screens that a line does not name were inactive (follow-up assays come after a bar, where shown). Hits are enriched below; roughly 4.5% of the tested compounds scored in any of these assays.

O=C1c2ccccc2S(=O)(=O)N1CCS(=O)(=O)c1ccc(F)cc1	none (no result: ALR H2O2 inh)
O=C(NCC1CCCO1)c1cccc(NC(=O)c2ccco2)c1 (centres undefined)	none | GRK2 inh confirm inactive | FAM quench CP1 inactive
COc1ccc(C(=O)c2c[nH]c(C(=O)N=CN(C)C)c2)cc1	none (no result: ALR H2O2 inh)
O=C(c1cccc(F)c1)N1CCN(c2cccc(C(F)(F)F)c2)CC1	GRK2 aptamer HTS 60 (no result: ALR H2O2 inh) | GRK2 inh confirm inactive | FAM quench CP1 inactive
COc1ccc(Cl)cc1NC(=S)NC(=O)c1ccco1	GRK2 aptamer HTS 44 (no result: ALR H2O2 inh, Rce1 inhib) | GRK2 confirm 2 inactive | FAM quench SP inactive
NC(=O)c1ccc(NC(=O)COC(=O)/C=C/c2ccc(Br)o2)cc1	GRK2 aptamer HTS 44 (no result: Rce1 inhib) | GRK2 inh confirm inactive | FAM quench CP1 inactive
COc1ccc(OC)c(S(=O)(=O)N2CCN(c3c(C)cccc3C)CC2)c1	GRK2 aptamer HTS 95 (no result: HDAC3 inh) | GRK2 inh confirm inactive | FAM quench CP1 inactive
COc1ccc(CN(C)C(=O)Cn2ccsc2=N)cc1OC	none | GRK2 inh confirm inactive | FAM quench CP1 inactive
Cc1ccc(S(=O)(=O)Nc2ccccc2F)cc1C(=O)NCc1ccco1	none (no result: HDAC3 inh, ALR H2O2 inh, Rce1 inhib)
O=C(CCS(=O)(=O)c1ccc(Br)cc1)Nc1ccc(Br)cc1F	GRK2 aptamer HTS 70 | GRK2 confirm 2 inactive | Aptamer quench3 inactive | FAM quench SP inactive | FAM quench PS1 inactive
O=C(O)CCC(=O)c1cccc2ccccc12	none
CC12CCC(=O)N1c1c(sc3nc(N4CCOCC4)c4c(c13)CCCC4)C(=O)N2 (centres undefined)	GRK2 aptamer HTS 45 | GRK2 inh confirm inactive | FAM quench CP1 inactive
Oc1c(Br)cc(Br)cc1C=NCc1ccc(F)cc1	GRK2 aptamer HTS 41 (no result: Rtt109 HAT inh) | GRK2 inh confirm inactive | FAM quench CP1 inactive
Cc1c(NC(=S)NC(=O)c2cccc3ccccc23)cccc1C(=O)O	none
COc1ccccc1-n1cnnc1SCC(=O)N1CCN(C(=O)c2ccco2)CC1	GRK2 aptamer HTS 45 | GRK2 inh confirm inactive | FAM quench CP1 inactive
O=C(Nc1cccc(Cl)c1)c1cc(N=Nc2ccc([N+](=O)[O-])cc2Cl)ccc1O	GRK2 aptamer HTS 46 | GRK2 inh confirm inactive | FAM quench CP1 inactive
CCN1C(N(C)C)=NC[C@@H]1Cc1ccccc1	GRK2 aptamer HTS 73 (no result: ALR H2O2 inh, Rce1 inhib) | GRK2 inh confirm inactive | FAM quench CP1 inactive
O=C(Nc1ccc2c(c1)OCCO2)c1ccc(Br)s1	none | GRK2 inh confirm inactive | FAM quench CP1 inactive
CCC(C)(C)NC(=O)c1ccc(S(=O)(=O)N2CCCCCC2)cc1	none (no result: ALR H2O2 inh)
O=C1/C(=C\c2cccc(O)c2O)SC(=S)N1Cc1ccccc1	none (no result: ALR H2O2 inh)
CN1CCN(c2ccc(-c3cccc(NC(=O)COc4ccc(Cl)cc4)c3)nn2)CC1	none | GRK2 inh confirm inactive | FAM quench CP1 inactive
COc1ccccc1N1CCN(Cc2nc3ccccc3c(=O)n2CC(C)=O)CC1	none | GRK2 confirm 2 inactive | FAM quench SP inconclusive
Cc1csc(NC(=O)CSc2nnc(NC(=O)NC(C)(C)C)s2)n1	none
CC(C)CNC(=S)NC(=O)c1csc([N+](=O)[O-])c1	none
CCCn1c(NC(=O)c2ccc([N+](=O)[O-])o2)nc2ccccc21	none
CC1CC(C)CN(C(=O)CCNS(=O)(=O)c2cccs2)C1 (centres undefined)	none
CCC(C)(C)C1CCc2c(sc(NC(=O)c3ccccc3C(=O)O)c2C#N)C1 (centres undefined)	none
